From the supplement of paper PMC3724861
The sample as a whole holds a higher share of hits than the screen did. No count for the full screen is at hand.

What follows are sequences tested on T1, Caupolican (Caup) homeodomain DNA-binding domain (assay: PBM E-score (8-mer, recovered from the published 9-mer minima) (E-score (dimensionless, -0.5 to 0.5)); Drosophila protein; higher = stronger relative binding preference, active = 0.31 or more).
T1 sequence: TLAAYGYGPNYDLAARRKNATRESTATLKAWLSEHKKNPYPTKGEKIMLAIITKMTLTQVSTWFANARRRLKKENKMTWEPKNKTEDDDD
How it was run: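 An enrichment score, with higher meaning stronger, expresses relative binding preference for each short DNA word. The protein used was Caup's homeodomain DNA-binding domain (residues 214-303), produced by in vitro transcription and translation and tested at 100 nM on custom-designed protein binding microarrays. The 8-mer values were recovered from published 9-mer scores, each equal to the lower of its two constituent 8-mer scores.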

PBM E-score, inactive:
ACCTACAA 0.171, ACAAGACG 0.257, GACTCGCA -0.115, TCAGTGAA -0.0554, AGACATCA 0.197, AATGTTAG 0.253, GATGTATA 0.295, AGAGCAAG 0.0346, CTGTTATA 0.187, GATACATC 0.297, AGATATTG 0.0643, GGTACACA 0.28, GCCCGTCC -0.243, ACATATAG 0.256, ACATATAC 0.291, ATTGTACG 0.203, GACCGTTA 0.0165, GCTACATA 0.248, ATGTAGCC 0.145, GAGATGCA -0.024, AGATTGGC -0.0959, GGACATAC 0.179, ACACATGC 0.236, AGGTTATA 0.0929, AAAACATT 0.252, AAGTAATA 0.134, CTGTACGC 0.037, ACAGGAGT 0.0982, AGCCCACT -0.166, ACATCAAA 0.26, AACATCTT 0.246, ACAACTTG 0.271, GAGGTACC -0.137, CGGTGAAA -0.001, AACCCGCA -0.135, AAACACAT 0.229, CGTTGTAA 0.261, CTATGTTA 0.294, ACACCCGC -0.0419, GATGTTTA 0.247, AACAACAG 0.243, CATCTAAG -0.0746, AATTCGTC 0.0479, CTAGGACA 0.241, CACCTACC -0.0826, ATAGGGTG -0.0464, AACTACAG 0.177, AGTATACA 0.309, CGTAACAA 0.243, ATGTATAG 0.276, CAAATAGG -0.00893, ATGCGAAC 0.0459, AATACATC 0.294, AGGAAGAA -0.0327, CAGTTAAG 0.0884, ATACATCG 0.273, ACAACCAG 0.249, GACTCAAC 0.0307, CCTGTTTC 0.17, CCAAGTAG -0.0584, ACGTTGTA 0.291, CCGAGCAG -0.0223, GATCGGAA 0.052, CACTAATA 0.118, CTGTGTTA 0.259, CCTACACG 0.18, GACATCGA 0.24, TGAGGGCA -0.108, ACCACCAC 0.0458, ATGTCATC 0.306, TATTCTCA 0.0911, CCCATCCG -0.202, GTGGCGAA -0.0979, ACAGTTTG 0.0438, GGAGCCGA -0.213, GAGTGTAC 0.121, CGCCCCAG -0.238, ACGTTACG 0.0614, AACACGAA 0.293, CAGAGCGG -0.155, ATCTTGTG 0.18, CGTCTATC 0.0194, GCCATGCA -0.0297, GATGTGTA 0.252, GCTTGTGA -0.02, CCATCAGA -0.105, CCTCCAAC -0.102, GACTTGCA 0.0909, ATTGTACC 0.2, CTGTTGTA 0.273, CTGTTTAA 0.111, CCATGATC 0.0355, AAGATCGA 0.0302, ACATATCG 0.238, CACAAGAC 0.0913, ATGCTCGC -0.0878, GCAGTCGA -0.135, AACATACG 0.28, AACATATC 0.303, CCTCCAAG -0.0978, CCTGTACG 0.0896, AGTAACGA 0.107, CCGTAAAA -0.0169, ACCATGGA 0.0206, AGTGATAA 0.126, CACATGGA 0.156, GTTACAAC 0.303, ATGTTGAG 0.132, AAAGAGTA 0.0035, TTCTAGAA -0.0405, CCGGACGG -0.297, CACTCTAC 0.101, CCGTTTTC -0.0987, AAACTTGG -0.0323, CTCACCCC -0.125, GCAACGCC -0.0458, CCGCGTTA -0.054

PBM E-score, active:
ATGTATCG 0.337, ACATGGAT 0.374, AGATACAT 0.368, AATCATGT 0.42, ATGTTTTC 0.33, ATGTACCA 0.36, ACACGATG 0.347, TCAGTACA 0.313, ACAACAAT 0.347, ACCATGTA ≥ 0.422, GAACATGA 0.421, ACATACAA 0.386, AATGTACA 0.407, AGGAACAT 0.339, GTGTACTA 0.34, ATACATGA 0.4, AACGTACA ≥ 0.337, AACACGGT 0.351, ACATCATA 0.318, TAAGTACA 0.332, CACGTGTA 0.329, CCTATGTA 0.318, CACATGTA 0.42, TAATAACA 0.319, ACAAGAAC 0.316, TACATAAA 0.329, ATGTACTG 0.339, TCTTGTAA 0.371, ATGTCGTA 0.337
